Data reported in PubChem BioAssay AID2058 (Sanford-Burnham Center for Chemical Genomics, 2009).
About 150 (0.052%) of roughly 290,000 compounds were called active.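 How the source made its calls: active means inhibition of at least 50% with at least 30 cells and total cytoplasm GFP at most 10,000,000; inconclusive means under 30 cells or total GFP of 10,000,000 plus; inactive means the rest.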 The entries come from a sample that favours actives as a whole. Measured potencies and affinities stand elsewhere.

Molecular target: G-protein coupled receptor 35 (Homo sapiens) (UniProt Q9HC97)
Sequence (Q9HC97 whole entry, looked up): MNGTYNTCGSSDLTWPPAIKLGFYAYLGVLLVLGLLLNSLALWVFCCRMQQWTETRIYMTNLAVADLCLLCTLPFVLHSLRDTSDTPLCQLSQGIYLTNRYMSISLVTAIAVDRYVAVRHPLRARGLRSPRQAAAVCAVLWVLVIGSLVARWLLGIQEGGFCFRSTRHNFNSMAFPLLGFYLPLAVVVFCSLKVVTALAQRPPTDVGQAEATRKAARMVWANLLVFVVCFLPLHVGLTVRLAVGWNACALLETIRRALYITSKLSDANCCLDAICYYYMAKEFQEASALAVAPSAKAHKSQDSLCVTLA
Experiment: inhibition of zaprinast-stimulated GPR35 beta-arrestin translocation – imaging, U2OS, beta-arrestin-GFP, zaprinast agonist, primary screen (AID 2058)
Settings: zaprinast antagonism, at 10 µM, stronger effect = higher value

Structure (SMILES) | inhibition
COc1ccccc1NC(=O)N1CCN(Cc2ccc3c(c2)OCO3)CC1 | -7.3% (inactive)
O=S(=O)(Nc1cc2nc3ccccc3nc2n1Cc1ccccc1)c1ccc(Cl)cc1 | 85.4% (active)
COc1ccc(NC(=S)N(CCN2CCOCC2)Cc2cc3cc4c(cc3[nH]c2=O)OCCO4)cc1 | 98.1% (active)
COc1ccc(N2CCN(C(=O)C(=O)c3cn(CC(=O)N4CCCCCC4)c4ccccc34)CC2)cc1 | 2.6% (inactive)
O=C(Nc1ccc(Cl)cn1)c1ccc(Oc2ccccc2)cc1 | 0.8% (inactive)
Cc1ccc(/C(C#N)=C\c2ccc(N3CCOCC3)o2)cc1 | 27.2% (inactive)
O=C1CCCN2N=C(SCC(=O)Nc3ccccc3C(F)(F)F)SC2=N1 | 1.9% (inactive)
CC1CCN(S(=O)(=O)c2cccc(S(=O)(=O)N3CCCC3)c2)CC1 | 4.8% (inactive)
FC(F)(F)c1ccccc1N/N=C/c1cccnc1 | -3.9% (inactive)
Cc1cc(N2C(=O)C(O)=C(C(=O)c3ccc(C)o3)C2c2ccc([N+](=O)[O-])cc2)no1 (stereo not given) | 4.2% (inactive)
COC(=O)c1[nH]c2cccc(C)c2c1NC(=O)CN1CCN(C(=O)c2ccco2)CC1 | 21.8% (inactive)
N#C/C(=C\c1ccc(N2CCOCC2)o1)c1nc2ccccc2[nH]1 | 26.1% (inactive)
CC(C)c1cc(=O)oc2c3c4c(cc12)CCCN4CCC3 | -1.4% (inactive)
COc1c(S(=O)(=O)Nc2cccnc2)ccc(Cl)c1Cl | 0.5% (inactive)
O=C1/C(=C/c2ccc(Cl)cc2)NC(=S)N1Cc1cccnc1 | -2.2% (inactive)
COc1ccc2cc3cc(C(=O)N4CCN(c5ccccc5)CC4)oc3nc2c1 | 6% (inactive)
Cc1cccc(N=Cc2cc(Br)cc(Cl)c2O)c1 | -33.9% (inactive)
O=C(Nc1ccccn1)C1(c2ccccc2)CCCC1 | 3% (inactive)
CCOc1ccc(/C=C2/SC(=O)NC2=S)cc1 | 5.9% (inactive)
CCn1c(Oc2ccc(F)cc2)nc2c1c(=O)n(C)c(=O)n2C | 5.5% (inactive)
Cn1cc(/C=C/c2cc[n+](C)cc2)c2cc(Cl)ccc21 | 54.7% (active)
Cc1cc(NC(=O)CSc2nnc(-c3c[nH]c4ccccc34)n2-c2ccc(Cl)cc2)no1 | 3.9% (inactive)
CC(=C\c1ccccc1)/C=C1/SC(=O)N(CCCC(=O)Nc2ccc(C(=O)O)cc2)C1=O | 108% (active)

Structure (SMILES) | inhibition
COc1ccc(C2SCCN2C(=S)Nc2ccc(F)cc2)cc1 (stereo not given) | -0.3% (inactive)
O=C1C2C3C=CC(C3)C2C(=O)N1CCCCCCN1C(=O)C2C3C=CC(C3)C2C1=O (stereo not given) | -2% (inactive)
COc1ccc2nc3oc(C(=O)N4CCN(c5cccc(C(F)(F)F)c5)CC4)cc3cc2c1 | 8.6% (inactive)
O=C(CCN1C(=O)/C(=C\c2ccccc2)SC1=S)Nc1ccc(C(=O)O)cc1 | 27.2% (inactive)
CC1Cc2ccccc2N1C(=O)CN(C)S(=O)(=O)c1cccc2cccnc12 (stereo not given) | -6.9% (inactive)
Cn1ccc(=Nc2ccc(NC(=O)c3ccc(N=c4ccn(C)c5ccc([N+](=O)[O-])cc45)cc3)cc2)cc1 | 53.5% (active)
CC(NC(=O)Cn1nc(C(=O)O)c2ccccc2c1=O)C12CC3CC(CC(C3)C1)C2 (stereo not given) | 8% (inactive)
Cc1ccc(C)c(NC(=O)Nc2ccc3c(c2)OCO3)c1 | -7.8% (inactive)
CC(=O)Nc1sc(/C(C#N)=C\c2cccc(Cl)c2)nc1-c1ccc(C)cc1 | 18.1% (inactive)
COC(=O)CSc1nc2ccc(NC(=O)c3ccccc3C(=O)N3CCOCC3)cc2s1 | -10.4% (inactive)
COc1ccccc1NC(=O)Cn1c(=O)n(C)c(=O)c2sc3c(c21)COC(C)(C)C3 | 5.9% (inactive)
CC(=O)Nc1sc(N/N=C\c2ccc(O)cc2)nc1-c1cccs1 | -8.9% (inactive)
O=S(=O)(Nc1nc2ccccc2s1)c1cc(F)ccc1F | -10.3% (inactive)
COc1ccc(-c2nnn(CC(=O)N(CCCO)C(C(=O)NC3CCCC3)c3ccc(F)cc3)n2)cc1 (stereo not given) | 4% (inactive)
COc1cccc(CNS(=O)(=O)c2ccc3c(c2)N(C(C)=O)CCO3)c1 | -10.2% (inactive)
CCCC(=O)N1CCN(c2nc3c(OC)ccc(Cl)c3s2)CC1 | 12.2% (inactive)
O=C(CCCN1C(=O)/C(=C/c2ccccc2)SC1=S)Nc1cccc(O)c1 | -8.3% (inactive)
CSC1=NSC2=NC(=O)/C(=C/c3coc4ccccc4c3=O)C(=N)N12 | 4.5% (inactive)
Cc1ccc(/C=C2/SC(=S)N(CCC(=O)N3CCN(c4ccccc4)CC3)C2=O)cc1 | -11.1% (inactive)
CCOc1ccc(/C=C/C(=O)c2ccccc2)cc1 | 7% (inactive)
CCOC(=O)CC1C(=O)NCCN1c1nc2ccc(C)cn2c(=O)c1/C=C1\SC(=S)N(C(C)CC)C1=O (stereo not given) | 43.7% (inactive)
CN1C(=S)N(c2cccnc2)C(=O)/C1=C\c1ccc(N(C)C)cc1 | 15.6% (inactive)
CC(C)N(CCc1ccncc1)C(=S)Nc1ccc(F)c(Cl)c1 | 4.6% (inactive)

Structure (SMILES) | inhibition
O=C(Nc1ccc(Cl)c(S(=O)(=O)N2CCOCC2)c1)c1ccccc1-c1ccc(C(F)(F)F)cc1 | -5.3% (inactive)
Cc1c(C(=O)Nc2ccc(Cc3ccncc3)cc2)cccc1[N+](=O)[O-] | -1.8% (inactive)
CCN1CC=C2C(C#N)=C(N)C(C#N)(C#N)[C@H](c3cccc(OC)c3OC)[C@H]2C1 | 100% (active)
CCOC(=O)CC1C(=O)NCCN1C1CCCC1 (stereo not given) | 9.7% (inactive)
CCn1c(CNC(=O)c2ccc(Cl)cc2)nnc1SCC(=O)N1CCOCC1 | -15.6% (inactive)
Cc1[nH]c2ccccc2c1/C=C/c1nc2ccccc2c(=O)[nH]1 | -11.7% (inactive)
Cc1ccc(NC(=O)C(C)Sc2nnc(-c3cccnc3)n2-c2ccccc2)cc1 (stereo not given) | -0.8% (inactive)
N#C/C(=C/c1ccc(N2CCCCCC2)o1)c1cccc(F)c1 | 104% (active)
CCc1ccc(/C=C2/SC(=S)N(CCC(=O)Nc3cccnc3)C2=O)cc1 | -11.4% (inactive)
COc1cc([C@@H]2[C@H]3CN(C)CC=C3C(C#N)=C(N)C2(C#N)C#N)cc2c1OCO2 | 48.3% (inactive)
O=C(Nc1cc([N+](=O)[O-])ccc1N1CCCC1)c1ccco1 | -5% (inactive)
Cc1ccc(Cn2ncc3c(N4CCN(Cc5ccc(Cl)cc5)CC4)ncnc32)cc1 | 11.6% (inactive)
CCN1C=CC2=C(C#N)C(N)C(C#N)(C#N)C(c3ccccc3C(F)(F)F)C2C1 (stereo not given) | 12.6% (inactive)
N#C/C(=C/c1ccc(N2CCCCCC2)o1)c1ccc(Cl)cc1 | 87.6% (active)
O=S(=O)(Nc1nc2ccccc2nc1-[n+]1ccccc1)c1ccc(Cl)cc1 | -1.7% (inactive)
COc1ccccc1N1CCN(S(=O)(=O)c2ccc(Cl)s2)CC1 | -2.5% (inactive)
COc1ccc(-c2cc3c(=O)n(CC(=O)NC4CCN(Cc5ccccc5)CC4)ncn3n2)cc1 | 19.6% (inactive)
CCOc1ccc(C2C(C(=O)c3ccc(C)o3)=C(O)C(=O)N2c2nc(C)c(C(=O)OC)s2)cc1 (stereo not given) | 5.8% (inactive)
COc1cc([N+](=O)[O-])cc(/C=C2/SC(=S)N(Cc3ccccc3)C2=O)c1O | 2.7% (inactive)
CCCCC1=CC2=CC(=O)C(C)(OC(=O)CC)C(=O)C2=CN1C(CO)CO (stereo not given) | -6.6% (inactive)
O=C(CCCN1C(=O)/C(=C/c2ccco2)SC1=S)Nc1cccc(C(=O)O)c1 | 5.8% (inactive)
CCN1/C(=C/C=C/C=C/C=C/c2sc3ccccc3[n+]2CC)Sc2ccccc21 | 44.3% (inactive)
O=C(NC1CCCc2ccccc21)c1cn2ccccc2n1 (stereo not given) | 13.2% (inactive)

Structure (SMILES) | inhibition
O=C1CN(C(=O)N[C@@H](Cc2ccccc2)C(=O)N[C@@H](Cc2ccccc2)C(=O)O)c2ccccc2N1 | 6.4% (inactive)
CC1(C)Cc2ccccc2/C(=C/C(=O)N2CCCCCC2)N1 | 7.4% (inactive)
CC(C)(C)c1ccc2c(c1)C(=O)c1ccccc1C2=O | -1.9% (inactive)
CCc1nnc(NC(=O)c2cc(S(=O)(=O)N3CCOCC3)ccc2N2CCCCC2)s1 | 4.8% (inactive)
O=C(/C=C/c1ccccc1)NC(NC(=S)Nc1ccc(Cl)cc1Cl)C(Cl)(Cl)Cl (stereo not given) | 76.2% (active)
CC(C)C1=NN2C(=N)CC(=O)N=C2S1 | -12.3% (inactive)
CCOC(=O)CC1C(=O)NCCN1c1nc2c(C)cccn2c(=O)c1/C=C1\SC(=S)N(C(C)CC)C1=O (stereo not given) | 55.7% (active)
CCN1CC=C2C(C#N)=C(N)C(C#N)(C#N)[C@H](c3ccoc3)[C@H]2C1 | 67.4% (active)
Cc1ccc(N/C(N)=N/c2nc(CSc3ccccn3)cc(=O)[nH]2)c(C)c1 | 2.7% (inactive)
CC1Cc2ccccc2N1C(=O)CSc1nc(-c2ccccc2)cs1 (stereo not given) | -14.5% (inactive)
N#CC1=C(N)C(C#N)(C#N)[C@H](c2cccnc2)[C@H]2CN(C(=O)OCc3ccccc3)CC=C12 | 0.1% (inactive)
O=C(O)c1ccc(CSc2nc3ccc(NC(=O)c4ccccc4C(=O)O)cc3s2)cc1 | -3.4% (inactive)
CCN(CC)c1ccc(/C=C(/C#N)C(=O)NC(C)C)o1 | 14.3% (inactive)
O=C(CCS(=O)(=O)c1ccc(Br)cc1)NCCc1ccccc1 | -8.4% (inactive)
CC[n+]1ccc(/C=C/c2ccc(N(C)C)cc2)c2ccccc21 | 103% (active)
O=C(/C=C\c1ccccc1)NCC(=O)N/N=C/c1ccc(O)cc1O | 10.7% (inactive)
O=C(Nc1nc2ccc(Cl)cc2s1)c1ccc(N2CCCCC2)c([N+](=O)[O-])c1 | 4.2% (inactive)
COc1cc(/C=N/N=C(N)N)ccc1OCc1ccccc1Cl | -8.2% (inactive)
CC(=O)N(C1=C(O)c2ccccc2C(=O)C1=O)C1CCCCC1 | -5.2% (inactive)
CCCC1C2CN(C(C)C)CC=C2C(C#N)=C(N)C1(C#N)C#N (stereo not given) | 112% (active)
CCOC(=O)C1=C(Cc2ccc(C)cc2)C(=O)c2ccccc2C1=O | 5% (inactive)
